From PubChem BioAssay (NCATS)
Records with an inconclusive call do not appear. Calls of active or inactive are those of the source. Unless noted, calls follow the shape of the dose curve; as a rule, active = well fitted curve in the direction sought with a large enough effect; inconclusive = small, poorly fitted or top-dose-only effect, or another doubt; inactive = no such curve, though single readings can be large; an effect the other way counts as inactive or inconclusive.

What was measured:
[1] = target: Voltage-gated inwardly rectifying potassium channel KCNH2 (Homo sapiens) (UniProt Q12809); experiment: qHTS Assay for Small Molecule Inhibitors of the Human hERG Channel Activity (AID 588834);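 also: lower thallium flux fluorescence means stronger hERG block; nearly all actives have a fitted effect of over 50% in size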; also: potency is read from the fitted curve at half-maximal effect
Summary of the method: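 hERG block measured as reduced thallium-dye (FluxOR) fluorescence after stimulation buffer addition, read over 2 min. Cells were hERG-BacMam-transduced U2OS exposed to compound ~10 min […]; concentration-response fitted with Hill equation for AC50.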

[2] = target: Glutaminase kidney isoform, mitochondrial (Homo sapiens) (UniProt O94925); experiment: qHTS for Inhibitors of Glutaminase (GLS): LOPAC Validation (AID 624146); also: nearly all actives have a fitted effect of over 60% in size; also: potency is read from the fitted curve at half-maximal effect
Summary of the method: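 Two-point fluorescence kinetic (t0, 30 min RT) for hKGA; glutamate detected via glutamate oxidase–HRP–Amplex Red. Substrate: 1 mM L-glutamine solution; buffer 45 mM KH2PO4, pH 8.2.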

[3] = qHTS of Trypanosoma Brucei Inhibitors: LOPAC Validation (AID 624147); also: 0% is about no effect
Summary of the method: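 Luminescence from Kinase-Glo Plus, added after a 45-minute room-temperature reaction, served as the end-point read-out. The enzyme and substrate were preincubated with compound before ADP (130 uM final) initiated turnover. Concentration-effect curves came from normalized qHTS data.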

[4] = target: Glucagon-like peptide 1 receptor (Homo sapiens) (UniProt P43220); experiment: qHTS of GLP-1 Receptor Agonists: LOPAC Validation (AID 624148);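 also: luminescence from a luciferase reporter switched on by cAMP; 0% is about no effect; higher luminescence signal means agonism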
Summary of the method: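 Agonism scored as increased luciferase luminescence driven by cAMP in HEK293 clones carrying GLP-1R. Cells settled 12 hours, received compound for 4-6 hr at 37 deg C, 5% CO2, and were read after 12 min detection reagent at RT.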

[5] = qHTS of Nrf2 Activators: LOPAC Validation (AID 624149); also: potency is read from the fitted curve at half-maximal effect; as to activation: 0% is about no effect
Summary of the method: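 Luciferase signal from ARE activation, read with Steady-Glo after 30 min at room temperature. Compounds were pin-transferred onto AREc32_Fluc cells (1000/well, OPTI-MEM/5% FBS, seeded overnight) and left 24 hr at 37 deg C.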

[6] = HTS Assay for Allosteric Antagonists of the Human D2 Dopamine Receptor: Hit Validation in HTRF (AID 624455); also: potency is read from the fitted curve at half-maximal effect;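 also: stable D1 dopamine receptor cell line scored for blocking the D1 response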
Summary of the method: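 Inhibition of the D1-mediated response was measured by HTRF. Cells used were a line stably expressing the D1 dopamine receptor.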

[7] = target: Luciferin 4-monooxygenase (Photinus pyralis) (UniProt P08659); experiment: Biochemical firefly luciferase enzyme assay for NPC (AID 624030); also: nearly all actives have a fitted effect of over 70% in size; also: potency is read from the fitted curve at half-maximal effect
Summary of the method: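 Direct inhibition of firefly luciferase enzyme (10 nM final, 50 mM Tris Acetate) assessed by luminescence within 5 minutes. Percent activity scaled between DMSO and PTC124 positive control, with concentration-effect curves classified by fit quality and response.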

[8] = S16 Schwann cell viability assay (CellTiter-Glo assay) (AID 624031); also: nearly all actives have a fitted effect of over 70% in size; also: potency is read from the fitted curve at half-maximal effect
Summary of the method: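 Untransfected S16 rat Schwann cells; compound 24 h, 37 °C/5% CO2; CellTiter-Glo ATP luminescence. % activity vs no-cell wells and DMSO controls (0%); concentration-effect curves classed by r2, response magnitude, activity.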

[9] = S16 Schwann cell PMP22 intronic element beta-lactamase assay (AID 624044; calls by dose curve; also: nearly all actives have a fitted effect of over 15% in size; also: potency is read from the fitted curve at half-maximal effect)
Summary of the method: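 Beta-lactamase reporter under a PMP22 intronic regulatory element in stable S16 rat Schwann cells; 24 h compound exposure. 460 nm blue signal normalized between DMSO (0%) and potassium clavulanate, with 535 nm FRET tracking viability; curves classed by r2 and response.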

[10] = S16 Schwann cell PMP22 intronic element firefly luciferase assay (AID 624032); also: nearly all actives have a fitted effect of over 30% in size; also: potency is read from the fitted curve at half-maximal effect
Summary of the method: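 Luciferase reporter of PMP22 intronic-element expression in stably transfected S16 rat Schwann cells, read by ONE-Glo luminescence after 24 h compound exposure at 37 C. Activity scaled between DMSO (0%) and positive-control PTC124; concentration-effect curves quality-classified.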

[11] = qHTS assay for small molecule agonists of the antioxidant response element (ARE) signaling pathway (AID 651741; active = well fitted activation curve with a large enough effect in the signal ratio; the % refers to the signal ratio; also: potency is read from the fitted curve at half-maximal effect)
Summary of the method: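 Beta-lactamase reporter under ARE control in HepG2 cells, 2,000 per well, was induced by 16 h compound treatment at 37 C. Read-out was fluorescence from LiveBLAzer B/G FRET substrate after 2 h at room temperature.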

[12] = qHTS assay for small molecule activators of the p53 signaling pathway (AID 651743; active = well fitted activation curve with a large enough effect in the signal ratio, not every such curve was filed as active; the % refers to the signal ratio; also: series mostly up to about 92 µM; % of control where 0% means no effect); conditions: HCT-116 p53RE-bla, beta-lactamase FRET ratio, 16 h; activation: hits give high values
Summary of the method: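 After 16 hours compound treatment at 37 C, HCT-116 cells stably expressing p53RE-driven beta-lactamase were loaded with LiveBLAzer B/G FRET substrate for 2 hours at room temperature. Fluorescence intensity served as the p53 activation read-out.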

[13] = qHTS assay for small molecule disruptors of the mitochondrial membrane potential - 5 hr assay (AID 651755; calls by dose curve; also: % is scaled to controls: 0 for no effect and ±100 for the full control effect; nearly all actives have a fitted effect of over 40% in size)
Summary of the method: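 Membrane-potential dye readout: red aggregate (540 ex/590 em) versus green monomer (490 ex/535 em) fluorescence after 30 min dye loading, following 5 hr compound exposure at 37C of overnight-plated HepG2 cells.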

[14] = qHTS assay for small molecule activators of the nuclear factor-kappa B (NF-kB) signaling pathway (AID 651749; active = well fitted activation curve with a large enough effect in the signal ratio; the % refers to the signal ratio; also: series mostly up to about 77 µM; % of control where 0% means no effect); conditions: NF-kB-bla ME-180 cells, beta-lactamase FRET ratio, 16 h; hits give high values
Summary of the method: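 Activation measured after 16 hr compound treatment at 37C, 5% CO2, of 2,000 ME-180 cells/well stably expressing an NF-kB response element–driven beta-lactamase reporter, via FRET-disruption fluorescence.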

Luciferin 4-monooxygenase (Photinus pyralis), sequence (P08659 whole entry, looked up): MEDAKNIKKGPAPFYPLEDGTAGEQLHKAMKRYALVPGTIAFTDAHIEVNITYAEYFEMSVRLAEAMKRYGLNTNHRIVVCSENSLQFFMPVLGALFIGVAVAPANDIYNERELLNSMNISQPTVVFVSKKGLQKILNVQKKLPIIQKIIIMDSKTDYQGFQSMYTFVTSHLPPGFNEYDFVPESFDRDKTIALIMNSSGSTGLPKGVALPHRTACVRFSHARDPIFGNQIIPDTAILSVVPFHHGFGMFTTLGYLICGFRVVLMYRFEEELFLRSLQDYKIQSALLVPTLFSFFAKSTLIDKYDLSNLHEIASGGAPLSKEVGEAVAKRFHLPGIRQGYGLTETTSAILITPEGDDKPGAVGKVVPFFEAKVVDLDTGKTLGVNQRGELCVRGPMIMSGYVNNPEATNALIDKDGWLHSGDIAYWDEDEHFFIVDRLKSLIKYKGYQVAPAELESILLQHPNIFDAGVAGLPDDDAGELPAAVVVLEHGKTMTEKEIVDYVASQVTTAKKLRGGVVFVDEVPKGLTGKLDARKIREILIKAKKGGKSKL
Voltage-gated inwardly rectifying potassium channel KCNH2 (Homo sapiens), sequence (Q12809 whole entry, looked up): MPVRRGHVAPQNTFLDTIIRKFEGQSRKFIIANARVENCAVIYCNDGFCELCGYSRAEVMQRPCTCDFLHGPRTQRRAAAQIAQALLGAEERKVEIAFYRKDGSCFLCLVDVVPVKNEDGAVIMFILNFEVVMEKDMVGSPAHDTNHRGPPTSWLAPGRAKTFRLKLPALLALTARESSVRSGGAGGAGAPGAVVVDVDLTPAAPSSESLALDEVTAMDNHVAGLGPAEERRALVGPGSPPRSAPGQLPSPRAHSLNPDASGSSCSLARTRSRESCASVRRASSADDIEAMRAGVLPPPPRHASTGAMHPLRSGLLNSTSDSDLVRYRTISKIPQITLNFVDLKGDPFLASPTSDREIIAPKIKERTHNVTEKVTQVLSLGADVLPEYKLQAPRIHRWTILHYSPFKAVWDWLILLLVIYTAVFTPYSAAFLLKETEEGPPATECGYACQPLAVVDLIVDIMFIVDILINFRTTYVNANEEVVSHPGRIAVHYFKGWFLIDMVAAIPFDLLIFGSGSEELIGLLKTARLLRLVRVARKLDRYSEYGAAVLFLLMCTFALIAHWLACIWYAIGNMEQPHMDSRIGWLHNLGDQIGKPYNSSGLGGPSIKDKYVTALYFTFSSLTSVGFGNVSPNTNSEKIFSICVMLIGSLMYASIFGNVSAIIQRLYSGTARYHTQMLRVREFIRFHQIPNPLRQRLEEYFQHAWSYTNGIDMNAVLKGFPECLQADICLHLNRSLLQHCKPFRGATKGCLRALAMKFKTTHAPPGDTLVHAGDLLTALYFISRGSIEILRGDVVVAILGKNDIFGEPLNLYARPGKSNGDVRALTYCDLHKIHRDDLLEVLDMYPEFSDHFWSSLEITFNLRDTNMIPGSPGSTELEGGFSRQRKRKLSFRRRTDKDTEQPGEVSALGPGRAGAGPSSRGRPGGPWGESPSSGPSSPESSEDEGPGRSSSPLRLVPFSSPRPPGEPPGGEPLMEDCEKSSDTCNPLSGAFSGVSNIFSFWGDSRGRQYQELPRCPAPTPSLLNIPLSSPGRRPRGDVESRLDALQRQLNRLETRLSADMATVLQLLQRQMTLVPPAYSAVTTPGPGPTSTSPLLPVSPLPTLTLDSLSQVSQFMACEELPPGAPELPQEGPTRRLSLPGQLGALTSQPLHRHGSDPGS
Glucagon-like peptide 1 receptor (Homo sapiens), sequence (P43220 whole entry, looked up): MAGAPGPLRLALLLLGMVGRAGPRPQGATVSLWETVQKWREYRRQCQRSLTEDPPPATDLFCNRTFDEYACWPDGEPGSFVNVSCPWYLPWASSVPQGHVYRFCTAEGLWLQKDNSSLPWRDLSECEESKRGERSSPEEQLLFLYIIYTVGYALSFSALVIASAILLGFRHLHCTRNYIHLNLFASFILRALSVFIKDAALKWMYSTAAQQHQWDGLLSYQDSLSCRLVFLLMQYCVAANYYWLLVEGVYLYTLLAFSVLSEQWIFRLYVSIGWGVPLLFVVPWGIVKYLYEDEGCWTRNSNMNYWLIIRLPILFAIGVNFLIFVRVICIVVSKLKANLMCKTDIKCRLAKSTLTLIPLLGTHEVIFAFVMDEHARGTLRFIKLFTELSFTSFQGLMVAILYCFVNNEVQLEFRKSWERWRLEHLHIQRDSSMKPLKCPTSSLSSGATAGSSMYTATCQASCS
Glutaminase kidney isoform, mitochondrial (Homo sapiens), sequence (O94925 whole entry, looked up, canonical isoform): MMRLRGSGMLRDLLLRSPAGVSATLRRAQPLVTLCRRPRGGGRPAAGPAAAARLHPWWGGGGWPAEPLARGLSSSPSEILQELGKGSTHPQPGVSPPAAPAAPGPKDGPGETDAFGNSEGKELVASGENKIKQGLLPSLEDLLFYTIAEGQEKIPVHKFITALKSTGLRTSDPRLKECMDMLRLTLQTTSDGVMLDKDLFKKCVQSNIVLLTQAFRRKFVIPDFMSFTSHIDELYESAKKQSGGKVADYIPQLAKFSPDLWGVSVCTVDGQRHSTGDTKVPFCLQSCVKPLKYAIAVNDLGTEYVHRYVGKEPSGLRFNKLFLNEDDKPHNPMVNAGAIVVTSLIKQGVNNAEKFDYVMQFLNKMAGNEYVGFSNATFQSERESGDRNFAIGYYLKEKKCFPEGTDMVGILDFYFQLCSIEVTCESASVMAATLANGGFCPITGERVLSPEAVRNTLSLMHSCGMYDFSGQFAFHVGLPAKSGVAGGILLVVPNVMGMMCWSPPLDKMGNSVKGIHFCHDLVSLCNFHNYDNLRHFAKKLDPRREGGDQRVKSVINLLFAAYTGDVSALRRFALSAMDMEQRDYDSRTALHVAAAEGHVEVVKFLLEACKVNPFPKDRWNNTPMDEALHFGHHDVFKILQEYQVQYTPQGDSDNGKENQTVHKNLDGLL

CO[C@H]1CC=C2CCN3CCC4=C(CC(=O)OC4)[C@]23C1
inactive: Potency [1] | Potency [2] | Potency [3] | outcome [4] | Potency [5] | Potency [6]

COc1ccc2c(c1)C13CCCCC1C(C2)N(C)CC3 (stereo not drawn)
inactive: Potency [1] | Potency [2] | Potency [3] | outcome [4] | Potency [5] | Potency [6]

NC(CCCCCP(=O)(O)O)C(=O)O (stereo not drawn)
inactive: Potency [1] | Potency [2] | Potency [3] | outcome [4] | Potency [5] | Potency [6]

C[N+](C)(C)CC#CCN1CCCC1=O
inactive: Potency [1] | Potency [2] | outcome [4] | Potency [5] | Potency [6]

c1ccc(C2(N3CCCC3)CCCCC2)cc1
inactive: Potency [7] | Potency [8] | Potency [9]

C=CCN(C1=NCCN1)c1c(Cl)cccc1Cl
inactive: Potency [7] | Potency [8] | Potency [10] | Potency [9] | Potency [2] | Potency [3] | outcome [4] | Potency [5] | Potency [6]

OCc1cnc[nH]1
inactive: Potency [2] | Potency [3] | outcome [4] | Potency [5] | Potency [6]

CCCN(CCC)[C@H]1CCc2c(F)ccc(O)c2C1
active: Potency [1] 7.08 µM | Potency [6] 7.31 µM
inactive: outcome [4] | Potency [5]

NC(N)=NOCC[C@H](N)C(=O)O
inactive: Potency [1] | Potency [3] | outcome [4] | Potency [5] | Potency [6]

NNC(=O)c1ccc(O)cc1
inactive: Potency [1] | Potency [3] | outcome [4] | Potency [5] | Potency [6]

CC(N)Cc1c[nH]c2ccc(O)cc12 (stereo not drawn)
inactive: Potency [1] | outcome [4] | Potency [5] | Potency [6]
active: Potency [2] 0.794 µM

c1ccc2cc(CC3=NCCN3)ccc2c1
inactive: Potency [7] | Potency [8] | Potency [10] | Potency [9] | Potency [2] | Potency [3] | outcome [4] | Potency [5] | Potency [6]

O=[N+]([O-])c1ccc2nc(N3CCNCC3)ccc2c1
inactive: Potency [1] | outcome [4] | Potency [5] | Potency [6]

[Cl-].[Cl-].[Hg+2]
active: Potency [7] 12.8 µM | Potency [8] 2.56 µM | Potency [10] 0.809 µM | Potency [9] 3.16 µM | Potency [11] 29.8 µM
inactive: activation [12] 5.15% | Potency [13]

C[N+]1(C)CCOC(O)(c2ccc(-c3ccc(C4(O)C[N+](C)(C)CCO4)cc3)cc2)C1 (stereo not drawn)
inactive: Potency [1] | outcome [4] | Potency [5] | Potency [6]

CCCN1CCC[C@@H](c2cccc(O)c2)C1
inactive: Potency [2] | Potency [3] | outcome [4] | Potency [5]

CC12NC(Cc3ccccc31)c1ccccc12 (stereo not drawn)
inactive: Potency [7] | Potency [10] | Potency [9] | Potency [2] | outcome [4] | Potency [5] | Potency [6]

CCCn1c(=O)c2[nH]c(C3CCCC3)nc2n(CCCOC(=O)c2ccc(S(=O)(=O)F)cc2)c1=O
inactive: Potency [2] | outcome [4] | Potency [5] | Potency [6]
active: Potency [1] 14.1 µM

CC(C)[C@@]1(NC(=O)[C@@H]2C[C@@H]3c4cccc5[nH]cc(c45)C[C@H]3N(C)C2)O[C@@]2(O)[C@@H]3CCCN3C(=O)[C@H](Cc3ccccc3)N2C1=O
active: Potency [6] 0.0517 µM
inactive: Potency [7] | outcome [4] | Potency [5]

CCCn1c(C)c(C(=O)c2ccc3ccccc3c2)c2ccccc21
inactive: Potency [2] | outcome [4] | Potency [5] | Potency [6]
active: Potency [1] 6.31 µM

CCNC(C)Cc1cccc(C(F)(F)F)c1 (stereo not drawn)
inactive: Potency [7] | Potency [8] | Potency [10] | Potency [9]

CC(=O)c1c(O)c(C)c(O)c(Cc2c(O)c3c(c(C(=O)/C=C/c4ccccc4)c2O)OC(C)(C)C=C3)c1O
inactive: Potency [1] | Potency [3] | outcome [4] | Potency [5] | Potency [6]

c1cc2c(c(NC3=NCCN3)c1)CCCC2
inactive: Potency [7] | Potency [8] | Potency [10] | Potency [9]

NC(N)=Nc1ccc2[nH]c3c(c2c1)C[C@@]1(O)[C@H]2Cc4ccc(O)c5c4[C@@]1(CCN2CC1CC1)[C@H]3O5
inactive: Potency [1] | Potency [6]
active: Potency [5] 2.91 µM

COc1ccc2[nH]c3c(c2c1)CCNC3
inactive: Potency [1] | outcome [4] | Potency [5] | Potency [6]

Oc1ccc2c3c1O[C@H]1c4[nH]c5ccccc5c4C[C@@]4(O)C(C2)N(CC2CC2)CCC314 (stereo partly drawn)
inactive: Potency [3] | outcome [4] | Potency [5] | Potency [6]
active: Potency [1] 0.794 µM

Cc1c2ccncc2c(C)c2c1[nH]c1ccccc12
inactive: Potency [3] | outcome [4] | Potency [5] | Potency [6]
active: Potency [1] 20 µM

CN(C(=O)Cc1ccc(Cl)c(Cl)c1)C(CN1CCCC1)c1cccc(OCC(=O)O)c1 (stereo not drawn)
inactive: Potency [2] | Potency [3] | outcome [4] | Potency [5] | Potency [6]

C[C@@H]1O[C@@H](O[C@H]2C[C@@H](O)[C@]3(CO)[C@@H]4C(CC[C@]3(O)C2)[C@@]2(O)CC[C@H]([C@@H]3COC(=O)C3)[C@@]2(C)C[C@H]4O)[C@H](O)[C@H](O)[C@H]1O (stereo partly drawn)
inactive: Potency [2] | Potency [3] | outcome [4] | Potency [5]

C#CCN1CC(=O)N(COC(=O)C2C(C=C(C)C)C2(C)C)C1=O (stereo not drawn)
inactive: Potency [1] | activation [12] -4.17% | activation [14] 1.36%

Cc1[nH]c2ccc(O)cc2c1CCN
inactive: Potency [1] | outcome [4] | Potency [5] | Potency [6]

Cc1sc2ccccc2c1CC1=NCCN1
inactive: Potency [7] | Potency [8] | Potency [10] | Potency [9] | Potency [2] | Potency [3] | outcome [4] | Potency [5] | Potency [6]

C=CCN1CC[C@]23c4c5ccc(O)c4O[C@H]2/C(=N/NC(=O)c2ccccc2)CC[C@@]3(O)[C@H]1C5
active: Potency [1] 3.16 µM | Potency [2] 14.1 µM
inactive: outcome [4] | Potency [5] | Potency [6]

[Cl][Pt][Cl]
inactive: Potency [7]

O=S1(=O)N(CCN2CC=C(c3c[nH]c4cc(F)ccc34)CC2)c2cccc3c2N1CCC3
inactive: outcome [4] | Potency [5] | Potency [6]
active: Potency [1] 7.08 µM
